Screens: PubChem, National Center for Advancing Translational Sciences (NCATS)
A selection: hits, their analogues and other compounds. The true share with any hit is near 19%.
DT40 TDP1 CPT: qHTS for Inhibitors of human tyrosyl-DNA phosphodiesterase 1 (TDP1): qHTS in cells in presence of CPT | Potency, µM (series often up to 46.2 µM), for the others: at the highest dose activity change, negative = growth inhibition, usual class: inhibitors | 420,000 tested, 12% active | chicken DT40 Tdp1-/-;hTDP1 cells + 20 nM CPT, ATP luminescence, 48 h; note: potency is the fitted concentration of half-maximal effect; nearly all actives have a fitted effect of over 55% in size
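Chicken DT40 Tdp1-/- cells complemented with human TDP1, 400 cells/well, exposed to compounds plus 20 nM camptothecin for at least 48 h at 37 C; viability read as ATP content by CellTiter-Glo luminescence.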
ELG1 repair inh: qHTS screen for small molecules that inhibit ELG1-dependent DNA repair in human embryonic kidney (HEK293T) cells expressing luciferase-tagged ELG1; HEK293T ELG1-luciferase reporter, luminescence, 16 h; DNA damage induced by 5-fluorouridine; Potency, µM (highest dose often 46.1 µM), for inactives: at the top dose activity change, negative = inhibition, usual class: inhibitors; 330,000 tested, 2.3% active; note: potency is the fitted concentration of half-maximal effect; nearly all actives have a fitted effect of over 55% in size
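Overnight (16 hr) co-exposure of 2,000 cells/well to 5-fluorouridine and compound at 37 °C preceded detection. Luciferase was quantified via ONE-Glo luminescence; loss of signal denotes inhibition.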
HT1080 IDH1KD tx: qHTS for induction of synthetic lethality in tumor cells producing 2HG: qHTS for the HT-1080-IDH1KD cell line; HT-1080 IDH1 knockdown viability, ATP luminescence, 48 h; Potency, µM (series often up to 46.1 µM), inactives show at the top dose activity, negative = toxicity, usual class: cytotoxic; 360,000 tested, 2% active;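 note: potency is the fitted concentration of half-maximal effect; 0% = DMSO wells and -100% = cell-free medium wells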
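% activity derives from luminescence (CellTiter-Glo), normalised to DMSO and no-cell wells. HT-1080-IDH1KD cells, 750/well, had 48 h compound exposure at 37 °C.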
DT40 TDP1 no CPT: qHTS for Inhibitors of human tyrosyl-DNA phosphodiesterase 1 (TDP1): qHTS in cells in absence of CPT. DT40 Tdp1-/- hTDP1 cells, no CPT, ATP luminescence, 48 h. Potency, µM (series often up to 46.2 µM), for the others: at the highest dose activity change, negative = growth inhibition, most hits filed as inhibitors. 420,000 tested, 15% active. AID 686978, 2013; note: potency is the fitted concentration of half-maximal effect; nearly all actives have a fitted effect of over 55% in size
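Stably hTDP1-transfected Tdp1-null chicken DT40 cells were treated with library compounds minus camptothecin and grown for at least 48 hr at 37 °C, after which cellular ATP was quantified by luminescence.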
IL-1B inflam inh: qHTS for Inhibitors of Inflammasome Signaling: IL-1-beta AlphaLISA Primary Screen | AID 743279, 2014 | 360,000 tested, 4.7% active | activity change, % at 57.5 µM | THP-1 LPS/ATP IL-1B secretion, AlphaLISA, 16 h; active compounds read low; in the data active = activity change below about -50%; inconclusive = mostly about -30% to -49%
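Secreted IL-1B measured by AlphaLISA bead assay after 16 h compound exposure of THP-1 cells; compounds (final up to 57.5 uM) added 1 h before LPS (250 ng/mL) and ATP (1.25 mM) stimulation; lower signal means less secretion.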
HT1080-NT tox: qHTS for induction of synthetic lethality in tumor cells producing 2HG: qHTS for the HT-1080-NT fibrosarcoma cell line. HT-1080-NT fibrosarcoma viability, CellTiter-Glo ATP luminescence, 48 h. Potency, µM (doses to about 46.1 µM), without a hit: at the highest dose activity, negative = less viability, actives largely listed as cytotoxic. 360,000 tested, 1.6% active;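 note: NT is the 2HG producing partner of a matched IDH1 knockdown line; potency is the fitted concentration of half-maximal effect; 0% = DMSO-treated cells and -100% = media-only wells without cells; nearly all actives have a fitted effect of over 55% in size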
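A 48-hour cytotoxicity screen used HT-1080-NT cells plated 2 hours before compound delivery. ATP-based CellTiter-Glo luminescence measured viability, normalized to DMSO and no-cell controls.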
Numbers without * were called inactive; ? = inconclusive; · = no result given; [ ] = another dose, or the depositor's remark. Unless noted, calls come from the whole dose curve; as a rule, active = well fitted curve in the direction sought with a large enough effect; inconclusive = small, poorly fitted or top-dose-only effect, or another doubt; inactive = no such curve, though single readings can be large; an effect the other way counts as inactive or inconclusive. Unless noted, % is set by controls: 0 for no effect and ±100 for the full control effect.

SMILES	DT40 TDP1 CPT	ELG1 repair inh	HT1080 IDH1KD tx	DT40 TDP1 no CPT	IL-1B inflam inh	HT1080-NT tox
CC(=O)c1sc(NC(=O)c2c(-c3ccccc3)c(-c3ccccc3)nn(C)c2=O)nc1C	0.41µM*	·	·	0.52µM*	·	·
O=C(O)c1cccc(NC2=C(Cl)C(=O)c3ccccc3C2=O)c1	12µM*	?	16µM*	13µM*	-65*	?
O=C(NCc1ccccc1)C1Cc2c(-c3ccc4c(c3)OCO4)ccnc2O1 (configuration not stated)	0.58µM*	·	0.41µM*	0.73µM*	60	?
CSc1nc(N)nc(SCCS(=O)(=O)c2ccc(Cl)cc2)c1C#N	21µM*	-3%	11µM*	26µM*	?	?
O=C(N/N=C/c1ccccc1)C(=O)N/N=C/c1ccccc1	-6%	1%	11%	8%	3	14%
CCn1c2nc(SCCN3CCOCC3)nnc2c2cc(C)cc(C)c21	16µM*	-9%	-25%	?	0	-22%
C=CCC1(CC=C)CC(Cc2cnccn2)N(C(=O)OC(C)(C)C)C1 (configuration not stated)	?	·	7%	?	11	18%
CCCc1cc(=O)oc2cc(OC(C)C(=O)NC3CC(C)(C)NC(C)(C)C3)ccc12 (configuration not stated)	-7%	24%	-2%	-9%	-6	-14%
COc1ccc(S(=O)(=O)NCC(c2ccco2)N2CCN(c3ccccc3F)CC2)cc1C (configuration not stated)	21µM*	·	·	18µM*	·	·
O=C(CSc1nc2ccc(NC(=O)c3ccccc3C(=O)O)cc2s1)Nc1c(Cl)cccc1Cl	2%	?	8%	6%	24	1%
O=C(NCC1CCCO1)c1ccc2c(c1)N(Cc1ccc(Cl)cc1)CCS2 (configuration not stated)	?	·	-7%	23µM*	?	-19%
O=C(Nc1cccc(S(=O)(=O)NC2=NCCC2)c1)c1cn(-c2ccccc2)nc1-c1ccc(F)cc1	3.7µM*	?	?	2.6µM*	?	?
COC(=O)C(NC(=O)c1ccc(F)cc1)(Nc1ncc(S(=O)(=O)c2ccc([N+](=O)[O-])cc2)s1)C(F)(F)F (configuration not stated)	16µM*	-22%	?	13µM*	-3	?
CCOC(=O)N1CCN(c2ccc(C(=O)c3cccc(F)c3)cc2)CC1	13µM*	?	-1%	21µM*	?	?
O=C(CCc1ccccc1)NCC(=O)N/N=C/c1ccc(O)cc1O	?	8.2µM*	?	?	0	-26%
O=C(NCc1ccccc1)c1ccc(S(=O)(=O)NCc2ccco2)cc1	-1%	0%	11%	-7%	9	3%
COc1cc(-c2ccc(C(F)(F)F)cn2)cc2c1OCCN(S(=O)(=O)C[C@]13CC[C@H](CC1=O)C3(C)C)C2	-8%[9.04 µM]	·	·	-25%	·	·
Cc1cnc(C)c(N2CCN(Cc3nc(-c4ccc(C)o4)oc3C)CC2)n1	-20%	-19%	0%	?	21	-2%
Cc1ccc(OCC(=O)Nc2ccc3nn(-c4ccc(C)cc4)nc3c2)cc1	-20%	·	·	-8%	·	·
CCOC(=O)N1CCN(C(=O)c2cnn3c(C(F)(F)F)cc(-c4cccs4)nc23)CC1	8%	6.5µM*	14%	-22%	-1	-8%
Cc1ccc(Cn2c(C(=O)O)c(CNCCc3ccco3)c3ccc(C)cc32)cc1	-23%	·	·	-18%	·	·
COc1ccc(-c2csc(NC(=O)c3c(C)noc3C)n2)cc1OC	21µM*	·	3%	15µM*	?	9%
Cc1cccc(NC(=O)N2CC=C(c3c[nH]c4ccccc34)CC2)c1C	16µM*	·	·	23µM*	·	·
Cc1cc(C(O)c2ncc(-c3cccc(F)c3)[nH]2)ccc1F (configuration not stated)	-7%	·	0%	-25%	2	?
COc1ccccc1Cc1c(-c2ccccc2)nc2c(C)cc(Br)cn12	16µM*	·	?	16µM*	11	?
SMILES	DT40 TDP1 CPT	ELG1 repair inh	HT1080 IDH1KD tx	DT40 TDP1 no CPT	IL-1B inflam inh	HT1080-NT tox
COCCNC(=S)N(CCc1c(C)[nH]c2ccccc12)Cc1ccco1	-29%	?	-5%	-16%	-9	-2%
COc1ccc(N2C(=O)CC(Sc3nc4c(cc3C#N)CCC4)C2=O)cc1 (configuration not stated)	2%	0%	18%	-20%	-14	?
Cc1ccc(S(=O)(=O)Nc2ccccc2C(=O)N2CCN(C)CC2)cc1	4%	7%	2%	8%	15	-1%
Cc1ccc(Cc2c(-c3cccc(Br)c3)nc3c(C)cc(Br)cn23)cc1	-23%	·	3%	?	8	-4%
COc1ccc(NC(=O)C2CCN(S(=O)(=O)c3c(C)noc3C)CC2)cc1Cl	-9%	-9%	4%	-24%	4	?
CCNC(=O)c1ccc(NC(=O)CC2SC(N3CCCC3)=NC2=O)cc1 (configuration not stated)	-4%	9%	1%	-2%	11	0%
Cc1ccccc1NC(=O)c1c(C)oc2ccc(O)c(CN3CCCC(C)C3)c12 (configuration not stated)	10µM*	·	·	21µM*	·	·
Cc1cc(C)cc(NC(=O)c2cc(S(=O)(=O)N3CCCC3)ccc2F)c1	?	·	·	21µM*	·	·
COc1ccc(CCNC(=O)CNCC(c2ccccc2)N(C)C)cc1OC (configuration not stated)	5%	8%	15%	-11%	3	8%
Cc1ccc(-c2nc(CCN3C(=O)c4ccccc4C3=O)cs2)cc1	?	23%	10µM*	-14%	-4	?
CC(=O)N1c2ccc(S(=O)(=O)N3CCCC3C(=O)NCc3ccc(Cl)cc3)cc2CC1C (configuration not stated)	21µM*	4%	-13%	?	-7	-8%
CCOC(=O)c1c(Nc2ccc(OC)cc2)nnc(-c2ccccc2)c1-c1ccccc1	23µM*	·	·	23µM*	·	·
Cc1cc(SCC(=O)c2ccc(O)c(O)c2)n2nc(C)c(-c3ccccc3)c2n1	18µM*	?	9.2µM*	15µM*	0	8.2µM*
COc1cccc(-c2nc3c(c(SCC(=O)Nc4cccc(C)c4C)n2)Cc2c(CO)cnc(C)c2O3)c1	-19%	·	·	-7%	·	·
